PTPN22 act – LYP phosphatase activators, primary screen, biochemical, DiFMUP fluorescence, 2 µM; Tyrosine-protein phosphatase non-receptor type 22 (Homo sapiens), Q9Y2R2; recombinant LYP; 0 = plate median, 100 = signal doubled; activation, % at 2 µM; hit rate 0.11% among 96,000; AID 697, 2007;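 active = activation at 2 µM above a set limit, the mean plus 5 SD, cut at about 37% in these data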
Target sequence (Q9Y2R2 whole entry, looked up): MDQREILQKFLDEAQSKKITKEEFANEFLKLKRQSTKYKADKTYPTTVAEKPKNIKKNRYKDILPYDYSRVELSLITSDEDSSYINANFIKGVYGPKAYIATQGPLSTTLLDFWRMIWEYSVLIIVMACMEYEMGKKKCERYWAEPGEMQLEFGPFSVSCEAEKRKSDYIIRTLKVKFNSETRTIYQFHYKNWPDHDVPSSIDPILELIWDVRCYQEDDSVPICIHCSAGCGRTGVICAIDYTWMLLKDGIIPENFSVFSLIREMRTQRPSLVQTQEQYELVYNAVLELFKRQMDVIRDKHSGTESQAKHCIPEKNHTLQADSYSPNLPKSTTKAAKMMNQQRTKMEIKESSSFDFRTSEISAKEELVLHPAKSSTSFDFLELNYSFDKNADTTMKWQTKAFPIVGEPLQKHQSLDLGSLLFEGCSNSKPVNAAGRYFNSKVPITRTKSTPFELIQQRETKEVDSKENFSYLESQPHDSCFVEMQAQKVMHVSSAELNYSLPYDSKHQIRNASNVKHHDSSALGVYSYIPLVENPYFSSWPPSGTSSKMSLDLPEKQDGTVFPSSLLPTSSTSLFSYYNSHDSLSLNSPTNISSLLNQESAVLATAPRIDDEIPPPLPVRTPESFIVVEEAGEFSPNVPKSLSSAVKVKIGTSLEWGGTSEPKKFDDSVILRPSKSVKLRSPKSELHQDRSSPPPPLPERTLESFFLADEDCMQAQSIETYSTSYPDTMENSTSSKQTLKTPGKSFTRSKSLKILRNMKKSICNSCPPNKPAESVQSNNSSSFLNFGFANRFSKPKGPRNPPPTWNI
sEH inh – soluble epoxide hydrolase inhibitors, primary screen, biochemical, human sEH | Bifunctional epoxide hydrolase 2 (Homo sapiens), P34913 | recombinant human sEH enzymatic activity assay | inhibition, % at 2 µM | hit rate 0.34% among 91,000; in the data active = inhibition above about 80%
Measles CPE – compounds protecting cells from measles virus cytopathic effect, primary screen, measles RdRp inhibitor project, single point, MLSMR library, absorbance. Measles virus-infected cells, CPE protection. protection (pct of control), % at 4 µM. hit rate 1.5% among 140,000. AID 841, 2007; in the data active = protection mostly above about 24%, no sharp cut-off; inactive = mostly below about 26%
sEH act – soluble epoxide hydrolase activators, primary screen, biochemical, human sEH; AID 717, 2007; activation, % at 2 µM; Bifunctional epoxide hydrolase 2 (Homo sapiens), P34913; purified human sEH enzymatic activity, activator screen; hit rate 0.04% among 91,000; in the data active = activation above about 37%
LYP inh 2 – PTPN22 phosphatase inhibitors, primary screen, biochemical, DiFMUP fluorescence, 2 µM | Tyrosine-protein phosphatase non-receptor type 22 (Homo sapiens), Q9Y2R2 | recombinant LYP catalytic domain | inhibition, % at 2 µM | hit rate 0.21% among 96,000 | AID 640, 2007;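 active = inhibition at 2 µM at or above a set limit, the screen mean plus 3 SD, cut at about 24% in these data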
Numbers stand for hits; n = inactive; x = no result given. Rows were chosen to be rich in hits. Some 1.7% of all compounds tested hit in one or more screens of this group.

SMILES	PTPN22 act	sEH inh	Measles CPE	sEH act	LYP inh 2
CCN(CC)C(=O)c1ccc2c(c1[N+](=O)[O-])C(=O)c1ccccc1C2=O	x	x	n	x	x
CCOC(=O)C1CCCN(C(=S)Nc2ccc(C)cc2C)C1 (stereo unspecified)	n	n	n	n	n
COc1ccc(OCCn2nnc(-c3ccc(Cl)cc3)n2)cc1	x	x	n	x	x
O=C(CSc1ccc(C(F)(F)F)cc1[N+](=O)[O-])Nc1ccccc1	n	n	n	n	n
COc1ccc2c(c1)OC1(C)CC2C(C(=O)c2ccccc2OC)C(=O)N1 (stereo unspecified)	x	x	31	x	x
CCOC(=O)c1sc(NC(C)=O)cc1C	x	x	n	x	x
Cc1nn(-c2ccccc2)c(C)c1/C=N/NC(=O)c1cc(C23CC4CC(CC(C4)C2)C3)[nH]n1	n	n	n	n	38
Cc1c(NC(=O)c2c(N)n(-c3ccccc3)c3nc4ccccc4nc23)c(=O)n(-c2ccccc2)n1C	x	x	59.2	x	x
O=C(NNC(=O)c1cc2cc3ccccc3nc2s1)c1cccc(Cl)c1	n	n	n	n	27
CCOc1ccccc1C(=O)N(Cc1ccccc1)Cc1cc2cc3c(cc2[nH]c1=O)OCCO3	n	n	x	n	n
CNC(=O)c1[nH]cnc1C(=O)Nc1ccc(C)cc1	n	n	n	n	n
COc1ccc(C2NCCc3c2[nH]c2ccccc32)cc1CSc1nc2ccccc2s1 (stereo unspecified)	x	x	n	x	x
O=C(CSc1nnc(C2CC2)n1-c1ccccc1)Nc1ccc(N2CCOCC2)cc1	n	n	39	n	n
O=C(COc1ccccc1Br)NCc1ccccn1	n	n	63	n	n
CCCOC(=O)Oc1ccc2c(=O)c(Oc3cc(C)cc(C)c3)coc2c1	x	x	20	x	x
COc1ccc(CC(=O)c2ccc(OC)c(OC)c2)cc1	x	x	n	x	x
O=C(COC(=O)C12CC3CC(CC(C3)C1)C2)Nc1ccc([N+](=O)[O-])cc1Cl	x	x	n	x	x
O=C(O)CN1C(=O)Nc2ccc(Br)cc2C1c1ccccc1 (stereo unspecified)	x	x	39	x	x
COc1cc2[nH]c(=O)n(CCC(=O)NCc3cccnc3)c(=O)c2cc1OC	x	x	67	x	x
O=C(c1ccc(CN2CCOCC2)cc1)N1CCN(Cc2ccccc2)CC1	n	n	44	n	n
Cc1cc(N2CCCCCC2)nc2ccccc12	n	n	n	n	n
CS(=O)(=O)Nc1ccc(C(=O)N2CCN(c3ccccc3)CC2)cc1	n	n	42	n	n
O=C(c1ccccc1)N1CCN(C2CCCCC2)CC1	n	n	n	n	n
COCc1cc(C)nc(SCC(=O)Nc2cccc(C)c2C)c1C#N	n	n	n	n	n
COC(=O)c1ccccc1N1C(=O)C2C(C1=O)[C@H]1C=C[C@@H]2C1 (stereo partly specified)	n	n	101	n	n
SMILES	PTPN22 act	sEH inh	Measles CPE	sEH act	LYP inh 2
CC1(C)CC(=O)C=C(N=CC2=C(O)CC(C)(C)CC2=O)C1	n	n	51.7	n	n
COCc1nnc(NC(=O)c2ccccc2[N+](=O)[O-])s1	x	x	n	x	x
Cc1cc(NCCC(C)C)n2nc(C)c(-c3ccccc3)c2n1	n	n	n	n	n
O=C(Nc1ccn(-c2ccccc2)n1)c1ccccc1Br	x	x	n	x	x
Nc1nc(CSCCO)nc(Nc2ccccc2)n1	n	n	32	n	n
CCCOc1ccc(CC(CC(=O)O)(C(=O)O)C(=O)O)cc1	n	n	46.2	n	n
S=C(Nc1ccc2nsnc2c1)NC1CCCCC1	x	x	30	x	x
CCN(CC)C(=O)CSc1nc(OC)cc(=O)[nH]1	x	x	n	x	x
C=CCn1c(SCc2ccccc2)nnc1-c1cccnc1	n	n	n	n	n
COc1ccc(C(=O)N/C(=C\c2ccc3c(c2)OCO3)C(=O)NCCc2nc3ccccc3[nH]2)cc1	x	x	n	x	x
COc1cc(OC)cc(C(=O)N(Cc2cc3cc(C)ccc3[nH]c2=O)C(C)C)c1	n	x	44	x	n
COc1ccc(NC(=O)CSc2nc3c(c(=O)n2-c2ccccc2OC)SCC3)cc1	n	n	n	n	n
COc1ccc(NC(=O)C(c2ccccc2)N(C)C(=O)c2ccc(=O)[nH]c2)cc1 (stereo unspecified)	x	x	31	x	x
CC(C)CNC1=C(C(=S)Nc2ccccc2)C(=O)CC(C)(C)C1	x	x	n	x	x
CSc1ccc(/C=C(/NC(=O)c2ccc(C)cc2)C(=O)Nc2cccc(F)c2)cc1	x	x	n	x	x
Cc1nn(-c2ccccc2)c(/N=C/c2ccccc2O)c1-c1ccccc1	x	x	n	x	x
COc1ccc(Cl)cc1C(=O)NNC(=O)c1cccc(S(=O)(=O)N(C)C)c1	x	x	73	x	x
O=C(COc1ccc(F)cc1Br)NCc1ccccn1	n	n	n	n	n
CC(C)[C@H](NC(=O)c1ccccc1)C(=O)OCC(=O)N1CC(=O)Nc2ccccc21	x	x	n	x	x
O=C(O)c1ccccc1C(=O)N1CCN(c2ccccc2)CC1	n	n	45	n	n
O=C(O)CCCN1C(=O)/C(=C/c2ccc(-c3nc4ccccc4s3)o2)SC1=S	n	n	n	n	41.2
Cc1c(NC(=S)Nc2ccccc2C(F)(F)F)cccc1[N+](=O)[O-]	x	x	41	x	x
N#Cc1cn(OCc2ccccc2)c(=O)[nH]c1=O	x	x	31	x	x
Cc1cc(-n2nnc3ccccc32)nc2ccccc12	n	n	31	n	n
Cc1noc(C)c1COC(=O)[C@H](C)NS(=O)(=O)c1ccc(Cl)c(Cl)c1	n	n	n	n	n
SMILES	PTPN22 act	sEH inh	Measles CPE	sEH act	LYP inh 2
O=C(NCCC(=O)N1CCN(c2ncccn2)CC1)c1ccccc1	n	n	32	n	n
Cc1nn(-c2ccccc2)c(C)c1/C=N/NC(=O)c1cc(C2CC2)[nH]n1	n	n	n	n	n
Cc1ccc(NC(=O)CCCCCCCCCCC2COCCO2)c(C)c1 (stereo unspecified)	x	x	n	x	x
Cc1ccc(S(=O)(=O)c2c(C(=O)c3ccccc3)cnc3cc4c(cc23)OCCO4)cc1	x	x	n	x	x
CCCOC(=O)c1c(NC(=O)CCCn2nc([N+](=O)[O-])cc2C)sc(C(=O)OC)c1C	x	x	n	x	x
Cc1ccc(S(=O)(=O)Nc2nc3ccccc3nc2NCc2ccc3c(c2)OCO3)cc1C	x	x	n	x	x
NC(=O)c1c(NC(=O)Cc2cccs2)sc2c1CCC2	n	n	45	n	n
Cn1c(C(=O)N2CCCC(C(=O)NCCCSC3CCCCC3)C2)cc2sccc21 (stereo unspecified)	n	92	n	n	n
CCN1CCc2c(sc3c2c(NCc2ccco2)nc2nnnn23)C1	x	x	35	x	x
O=C(Nc1cnc2ccccc2c1)c1cccc(-n2cnnn2)c1	n	n	n	n	n
COc1ccc(NC(=O)CCn2nnc(-c3ccc(C)cc3)n2)cc1OC	n	n	55	n	n
N#Cc1cc(-c2ccccc2)cn(Cc2c(Cl)cccc2Cl)c1=O	x	x	53	x	x
CCN(CC)S(=O)(=O)c1ccc(OC)c(NC(=S)Nc2cccc(C)c2C)c1	x	x	45	x	x
CCOC(=O)N1CCC(N(CCN(C)C)C(=S)Nc2cc(C)cc(C)c2)CC1	x	x	n	x	x
CCCCc1ccc(N=N/C(C(=O)Nc2cc(OC)c(NC(C)=O)cc2OC)=C(/C)O)cc1	x	x	n	x	x
Cc1noc(C)c1S(=O)(=O)N1CCC(C(=O)N2CCN(C3CCCC3)CC2)CC1	n	n	43	n	n
